The results in this text go back to ChEMBL document CHEMBL5308504, “Tm Shift (DSF) assay results for EUbOPEN Chemogenomics Library” (2023).

Settings in all cases: Compound concentration 20.0 uM, Protein concentration 2.0 uM, Result type QC Liability
Assay [1] addresses Tyrosine-protein kinase ABL1 (Homo sapiens) (UniProt P00519).
Assay [2] has as its target Cyclin-dependent kinase 2 (Homo sapiens) (UniProt P24941).
For assay [3], the target named is Casein kinase I isoform delta (Homo sapiens) (UniProt P48730).
Chain of Casein kinase I isoform delta (Homo sapiens) (P48730 whole entry, looked up, canonical isoform): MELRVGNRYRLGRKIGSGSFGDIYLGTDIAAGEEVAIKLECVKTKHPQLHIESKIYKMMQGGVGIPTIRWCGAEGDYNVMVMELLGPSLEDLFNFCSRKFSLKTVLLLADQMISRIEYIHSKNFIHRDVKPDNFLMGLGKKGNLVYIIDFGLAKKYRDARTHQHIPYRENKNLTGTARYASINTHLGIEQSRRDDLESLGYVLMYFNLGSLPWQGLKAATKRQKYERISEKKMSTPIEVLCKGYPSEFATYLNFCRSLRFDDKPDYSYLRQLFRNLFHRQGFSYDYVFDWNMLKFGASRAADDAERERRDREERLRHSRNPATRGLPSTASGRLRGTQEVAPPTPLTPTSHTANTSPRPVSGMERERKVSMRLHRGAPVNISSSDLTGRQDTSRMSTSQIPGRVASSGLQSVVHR
Assay [4] addresses Glycogen synthase kinase-3 beta (Homo sapiens) (UniProt P49841).
The target in assay [5] is Mitogen-activated protein kinase 1 (Homo sapiens) (UniProt P28482).
Chain of Mitogen-activated protein kinase 1 (Homo sapiens) (P28482 whole entry): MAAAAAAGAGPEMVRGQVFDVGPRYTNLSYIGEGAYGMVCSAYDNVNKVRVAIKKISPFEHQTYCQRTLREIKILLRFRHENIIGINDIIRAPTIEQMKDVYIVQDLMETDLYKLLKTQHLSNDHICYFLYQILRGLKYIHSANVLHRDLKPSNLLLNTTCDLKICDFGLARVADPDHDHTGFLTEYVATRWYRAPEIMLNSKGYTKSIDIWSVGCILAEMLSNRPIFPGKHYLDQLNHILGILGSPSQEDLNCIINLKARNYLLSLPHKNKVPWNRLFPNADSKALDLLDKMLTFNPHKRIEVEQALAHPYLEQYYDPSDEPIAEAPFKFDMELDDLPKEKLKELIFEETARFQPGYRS
The target in assay [6] is T1, Aurora kinase A (Homo sapiens) (UniProt O14965).
T1 sequence (whole entry): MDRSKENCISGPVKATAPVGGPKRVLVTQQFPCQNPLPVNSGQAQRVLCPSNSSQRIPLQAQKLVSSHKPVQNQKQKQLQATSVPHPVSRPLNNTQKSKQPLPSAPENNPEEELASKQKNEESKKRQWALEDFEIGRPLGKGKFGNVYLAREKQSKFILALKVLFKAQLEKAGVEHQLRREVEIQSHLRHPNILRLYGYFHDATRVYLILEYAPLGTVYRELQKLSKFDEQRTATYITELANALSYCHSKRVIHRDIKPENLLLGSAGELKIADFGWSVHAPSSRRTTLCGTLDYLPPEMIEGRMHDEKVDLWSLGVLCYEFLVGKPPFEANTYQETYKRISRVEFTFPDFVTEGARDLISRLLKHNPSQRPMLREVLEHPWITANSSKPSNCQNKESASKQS

Assay [7] addresses T2, Transcription intermediary factor 1-alpha (Homo sapiens) (UniProt O15164).
T2 sequence (whole entry): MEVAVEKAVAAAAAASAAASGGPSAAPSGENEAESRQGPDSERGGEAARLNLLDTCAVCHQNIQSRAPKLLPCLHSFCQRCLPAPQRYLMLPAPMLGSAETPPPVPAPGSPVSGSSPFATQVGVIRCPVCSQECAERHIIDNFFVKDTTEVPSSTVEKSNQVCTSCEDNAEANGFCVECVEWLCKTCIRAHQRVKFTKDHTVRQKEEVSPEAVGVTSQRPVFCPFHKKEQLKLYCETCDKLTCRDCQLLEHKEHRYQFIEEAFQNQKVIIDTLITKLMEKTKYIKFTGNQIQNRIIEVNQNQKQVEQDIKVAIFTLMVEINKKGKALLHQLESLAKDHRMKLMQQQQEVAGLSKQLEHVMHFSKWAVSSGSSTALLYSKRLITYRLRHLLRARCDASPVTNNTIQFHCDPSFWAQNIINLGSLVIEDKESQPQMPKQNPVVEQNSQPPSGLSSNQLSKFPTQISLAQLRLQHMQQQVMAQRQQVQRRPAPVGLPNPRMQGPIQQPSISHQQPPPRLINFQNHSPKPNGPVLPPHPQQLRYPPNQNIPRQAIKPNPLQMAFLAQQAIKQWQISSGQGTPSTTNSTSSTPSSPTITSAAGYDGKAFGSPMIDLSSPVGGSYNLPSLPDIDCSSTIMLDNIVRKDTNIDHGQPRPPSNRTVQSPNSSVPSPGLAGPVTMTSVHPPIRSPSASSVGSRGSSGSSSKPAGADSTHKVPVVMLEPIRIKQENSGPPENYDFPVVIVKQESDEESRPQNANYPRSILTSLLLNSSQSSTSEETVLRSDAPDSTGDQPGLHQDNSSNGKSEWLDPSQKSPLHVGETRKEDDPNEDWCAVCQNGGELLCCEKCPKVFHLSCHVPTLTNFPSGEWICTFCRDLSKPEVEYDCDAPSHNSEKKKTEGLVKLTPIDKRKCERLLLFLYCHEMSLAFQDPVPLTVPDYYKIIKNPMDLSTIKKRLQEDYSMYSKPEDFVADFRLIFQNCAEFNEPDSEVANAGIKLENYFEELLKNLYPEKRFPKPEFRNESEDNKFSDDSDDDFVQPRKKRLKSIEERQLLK

Each structure is given as a SMILES string.

Chain of Tyrosine-protein kinase ABL1 (Homo sapiens) (P00519 whole entry): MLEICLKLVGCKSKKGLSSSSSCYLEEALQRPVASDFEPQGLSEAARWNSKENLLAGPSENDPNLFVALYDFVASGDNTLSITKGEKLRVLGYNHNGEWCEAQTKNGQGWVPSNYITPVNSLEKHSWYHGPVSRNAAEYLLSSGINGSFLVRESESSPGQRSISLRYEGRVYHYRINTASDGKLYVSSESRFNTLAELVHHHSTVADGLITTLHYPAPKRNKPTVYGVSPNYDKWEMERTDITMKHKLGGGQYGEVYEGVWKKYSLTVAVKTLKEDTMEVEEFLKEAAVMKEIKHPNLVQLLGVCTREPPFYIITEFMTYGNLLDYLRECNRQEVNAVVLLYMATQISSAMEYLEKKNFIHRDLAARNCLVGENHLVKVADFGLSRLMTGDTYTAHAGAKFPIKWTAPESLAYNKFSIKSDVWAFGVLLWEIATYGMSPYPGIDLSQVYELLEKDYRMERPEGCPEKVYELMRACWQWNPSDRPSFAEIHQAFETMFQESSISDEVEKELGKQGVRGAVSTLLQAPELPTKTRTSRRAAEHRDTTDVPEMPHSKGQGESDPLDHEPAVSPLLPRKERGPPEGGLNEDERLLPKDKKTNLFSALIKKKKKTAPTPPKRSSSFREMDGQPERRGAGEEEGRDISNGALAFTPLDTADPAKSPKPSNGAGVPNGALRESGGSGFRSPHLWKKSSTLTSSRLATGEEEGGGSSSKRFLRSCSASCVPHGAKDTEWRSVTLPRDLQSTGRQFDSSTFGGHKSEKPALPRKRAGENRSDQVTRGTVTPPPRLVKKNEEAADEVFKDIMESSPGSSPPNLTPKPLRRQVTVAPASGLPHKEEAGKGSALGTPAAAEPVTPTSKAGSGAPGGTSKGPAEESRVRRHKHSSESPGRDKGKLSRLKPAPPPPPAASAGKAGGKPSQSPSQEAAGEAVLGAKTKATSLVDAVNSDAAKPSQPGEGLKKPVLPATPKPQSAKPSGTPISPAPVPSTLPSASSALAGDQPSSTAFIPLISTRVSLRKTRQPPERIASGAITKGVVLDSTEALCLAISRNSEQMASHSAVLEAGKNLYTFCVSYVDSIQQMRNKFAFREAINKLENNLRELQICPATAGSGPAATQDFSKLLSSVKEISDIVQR
Chain of Glycogen synthase kinase-3 beta (Homo sapiens) (P49841 whole entry, looked up): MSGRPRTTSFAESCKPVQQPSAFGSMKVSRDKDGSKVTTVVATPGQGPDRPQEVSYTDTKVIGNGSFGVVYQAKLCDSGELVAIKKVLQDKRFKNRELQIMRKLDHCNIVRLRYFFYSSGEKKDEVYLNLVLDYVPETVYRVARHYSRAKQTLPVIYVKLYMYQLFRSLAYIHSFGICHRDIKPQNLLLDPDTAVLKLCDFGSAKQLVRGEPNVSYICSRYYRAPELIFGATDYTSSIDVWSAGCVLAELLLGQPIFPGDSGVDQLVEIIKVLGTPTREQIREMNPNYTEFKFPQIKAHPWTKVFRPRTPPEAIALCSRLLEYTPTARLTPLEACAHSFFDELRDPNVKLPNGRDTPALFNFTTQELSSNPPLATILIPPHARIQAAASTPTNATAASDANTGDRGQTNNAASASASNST

As a reminder, the ΔTm is the change in melting temperature against a reference sample. Consider `CO[C@@H](C)CN1CC[C@]2(C)c3cc(O)ccc3C[C@H]1C2(C)C`, for which the ΔTm in assay [1] was 0.73 °C; in assay [2], 0.61 °C; in assay [3], 0.53 °C; in assay [4], -0.14 °C; in assay [5], 0.27 °C; in assay [6] it was -0.25 °C. Besides, in assay [7], the ΔTm worked out at 0.53 °C.

For the compound `O=C(NCCN1CCC2(CC1)C(=O)NCN2c1cccc(F)c1)c1ccc2ccccc2c1`, the ΔTm in assay [1] is -0.28 °C; in assay [2], 0.17 °C; in assay [3], 0.58 °C; in assay [4], -0.14 °C; in assay [5], 0.08 °C; in assay [6], 0.16 °C. For the same compound, in assay [7], the ΔTm came out at 0.18 °C.

In the case of `Cc1ccc2c(N)c(C(=O)NC3CCc4cc(N5CC6CCC(C5)N6)ccc4C3)sc2n1` (stereo not given), the ΔTm is 0.14 °C in assay [1]; -0.27 °C in assay [2]; 0.27 °C in assay [3]; -0.23 °C in assay [4]; 0.3 °C in assay [5]; -0.05 °C in assay [6]. In addition, the ΔTm in assay [7] is -1.89 °C.

Turning to `C[C@@H](CO)CCC[C@@H](C)[C@H]1CC[C@H]2[C@@H]3CC=C4C[C@@H](O)CC[C@]4(C)[C@H]3CC[C@]12C`, the ΔTm in assay [1] was 0.11 °C; in assay [2], 0.17 °C; in assay [3], 0.59 °C; in assay [4], -0.96 °C; in assay [5], 0.35 °C; in assay [6] it was -1.67 °C. In addition, the ΔTm in assay [7] is -3 °C.

On to `CN(C(=O)CCOCCOCCOCCOCCNc1cccc2c1C(=O)N(C1CCC(=O)NC1=O)C2=O)[C@H]1CC[C@@]2(C)[C@@H](CC[C@@H]3[C@@H]2CC[C@]2(C)[C@@H](c4ccc5ccncc5c4)CC[C@@H]32)C1` (stereo not given in full), for which the ΔTm in assay [1] was 1.62 °C; in assay [2], 0.45 °C; in assay [3], -6.92 °C; in assay [4], 2.49 °C; in assay [5] it was -1.53 °C; in assay [6], -1.77 °C. Moreover, the ΔTm in assay [7] was 0 °C.

With `C=CC(=O)N1CCC[C@@H](n2nc(-c3ccc(Oc4ccccc4)cc3)c3c(N)ncnc32)C1`, the ΔTm is 2.63 °C in assay [1]; 0.83 °C in assay [2]; 0.7 °C in assay [3]; -1.96 °C in assay [4]; -6.31 °C in assay [5]; 6.21 °C in assay [6]. For the same compound, in assay [7], the ΔTm is -4.01 °C.

For `C[C@@H](CN1CC[C@@]2(C)c3cccc(O)c3C[C@@H]1C2(C)C)OCc1ccccc1`, the ΔTm in assay [1] is -0.13 °C; in assay [2] it was 0.59 °C; in assay [3], 0.25 °C; in assay [4] it was -1.13 °C; in assay [5], 0.48 °C; in assay [6], 0.13 °C. Besides, the ΔTm in assay [7] is 0.17 °C.

In the case of `C[C@H](CCC(=O)O)[C@H]1CC[C@H]2[C@@H]3CC[C@@H]4C[C@H](O)CC[C@]4(C)[C@H]3CC[C@]12C`, the ΔTm is -0.82 °C in assay [1]; -1.65 °C in assay [2]; -3.52 °C in assay [3]; -3.06 °C in assay [4]; -0.88 °C in assay [5]; -4.37 °C in assay [6]. For the same compound, the ΔTm in assay [7] is -5.96 °C.

For the compound `C=C[C@@]12CCc3cc(O)ccc3[C@H]1CC[C@@]1(C)[C@H]2CC[C@@H]1O`, the ΔTm in assay [1] is 0.27 °C; in assay [2], 0.21 °C; in assay [3] it was 0.08 °C; in assay [4], 1.27 °C; in assay [5] it was 0.21 °C; in assay [6] it was 0 °C. The ΔTm in assay [7] was -0.42 °C.

Regarding `C[C@@H]1CC[C@@]2(OC1)O[C@H]1[C@@H](O)[C@H]3[C@@H]4CC[C@H]5C[C@@H](O[C@@H]6O[C@H](CO)[C@H](O[C@@H]7O[C@H](CO)C(O)[C@H](O[C@@H]8OC[C@@H](O)[C@H](O)[C@H]8O)[C@H]7O[C@@H]7O[C@H](CO)[C@H](O)[C@H](O[C@@H]8O[C@H](CO)[C@@H](O)[C@H](O)[C@H]8O)[C@H]7O)[C@H](O)[C@H]6O)[C@H](O)C[C@]5(C)[C@H]4CC[C@]3(C)[C@H]1[C@@H]2C` (stereo not given in full), the ΔTm in assay [1] was 0.2 °C; in assay [2], 0.55 °C; in assay [3], 0.07 °C; in assay [4] it was -0.93 °C; in assay [5], 0.27 °C; in assay [6], -0.73 °C. Moreover, the ΔTm in assay [7] was -3.45 °C.

For the compound `CNc1nc(-c2cc(C(=O)N3CCN(Cc4ccc(Cl)cc4)CC3)c(Cl)cn2)cs1`, the ΔTm in assay [1] was -0.06 °C; in assay [2], 0.89 °C; in assay [3], 0.17 °C; in assay [4] it was 0.59 °C; in assay [5] it was 0.23 °C; in assay [6] it was -0.18 °C. Moreover, the ΔTm in assay [7] was determined as 0.39 °C.

For the compound `Clc1ccccc1C(c1ccccc1)(c1ccccc1)n1cccn1`, the thermal shift (ΔTm) in assay [1] is 0.43 °C; in assay [2], 0.09 °C; in assay [3], -0.01 °C; in assay [4], -0.43 °C; in assay [5], 0.22 °C; in assay [6], -0.47 °C. The ΔTm in assay [7] was -0.54 °C.

As for `Cc1nnc2n1-c1sc3c(c1C(c1ccccc1Cl)=NC2)CC(C(=O)N1CCOCC1)C3` (stereo not given), the ΔTm in assay [1] is 0.38 °C; in assay [2] it was 1.08 °C; in assay [3], 0.02 °C; in assay [4] it was -0.24 °C; in assay [5], 0.25 °C; in assay [6], 0.1 °C. In assay [7], the ΔTm was determined as 0.23 °C.

Turning to `Cc1nnc2n1-c1sc3c(c1C(c1ccccc1Cl)=NC2)C[C@@H](C(=O)N1CCOCC1)C3`, the ΔTm in assay [1] worked out at 0.78 °C; in assay [2], 0.74 °C; in assay [3], 0.17 °C; in assay [4], 0.5 °C; in assay [5], 0.3 °C; in assay [6], 0.11 °C. The ΔTm in assay [7] was -0.75 °C.

Turning to `COc1ccc(OC(=O)N(CC(=O)O)Cc2ccc(OCCc3nc(-c4ccccc4)oc3C)cc2)cc1`, the ΔTm was 0.16 °C in assay [1]; -0.27 °C in assay [2]; 0.56 °C in assay [3]; -1.96 °C in assay [4]; 0.18 °C in assay [5]; -0.93 °C in assay [6]. Also, the ΔTm in assay [7] is -4.78 °C.

On to `C=CC(=O)Nc1ccc2[nH]c(=O)n(C3CCN(Cc4ccc(-c5ccc6c(c5)NC(=O)CO6)cc4)CC3)c2c1`, for which the ΔTm in assay [1] was 0.74 °C; in assay [2] it was -0.1 °C; in assay [3], 0.68 °C; in assay [4], 3.14 °C; in assay [5] it was 0.64 °C; in assay [6], 1.01 °C. The ΔTm in assay [7] is -2.17 °C.

Consider `CCN1C(=O)C(c2cccc(C(=O)O)c2)C(=O)N(c2ccccc2)c2cc(C(F)(F)F)ccc21` (stereo not given), for which the ΔTm in assay [1] is -0.5 °C; in assay [2], -0.13 °C; in assay [3], 0.29 °C; in assay [4], -1.43 °C; in assay [5] it was 0.17 °C; in assay [6], -0.25 °C. Further, in assay [7], the ΔTm was 0.23 °C.

Turning to `O=C1CCC(N2Cc3cc(CNC(=O)C(F)(F)c4ccc(Cl)cc4)ccc3C2=O)C(=O)N1` (stereo not given), the shift in melting temperature (ΔTm) was 0.53 °C in assay [1]; 0.76 °C in assay [2]; 0.06 °C in assay [3]; 0.18 °C in assay [4]; 0.34 °C in assay [5]; -0.46 °C in assay [6]. In assay [7], the ΔTm is -0.96 °C.

As to `Cc1nnc2n1-c1sc(CCC(=O)N3CCOCC3)cc1C(c1ccccc1Cl)=NC2`, the ΔTm in assay [1] is 0.15 °C; in assay [2], 0.99 °C; in assay [3], 0.34 °C; in assay [4] it was -0.2 °C; in assay [5] it was 0.13 °C; in assay [6], 0.01 °C. Also, the ΔTm in assay [7] was 0.29 °C.

Turning to `CO[C@H](C)CN1CC[C@@]2(C)c3ccc(O)cc3C[C@@H]1C2(C)C`, the ΔTm in assay [1] is 0.21 °C; in assay [2] it was -0.28 °C; in assay [3] it was 0.29 °C; in assay [4] it was -0.8 °C; in assay [5], 0.34 °C; in assay [6], 0.3 °C. The ΔTm in assay [7] was found to be 0.33 °C.
